# Hits are enriched below; roughly 21% of the tested compounds scored in any of these assays.
# HCV inhibitor: blocks hepatitis C virus. Huh7.5.1 HCVcc-Cre infection, luciferase reporter, 44 h. Potency, µM (doses to about 41.8 µM), without a hit: at the highest dose activity change, negative = inhibition, actives largely listed as inhibitors. 340,000 tested, 3.4% active. AID 651820; note: potency is the fitted concentration of half-maximal effect; % is set by controls: 0 for no effect and ±100 for the full control effect
#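 A cell-based infection assay in which seeded cells (1,000 per well) receive test compound after 4 h, are inoculated with HCVcc-Cre at approximately 0.5 moi, and are incubated 44 h before luminescence detection.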
# Shiga toxin inh: blocks Shiga toxin action in Vero cells | 290,000 tested, 9.2% active | AID 2315 | Vero cells, Shiga toxin protein synthesis inhibition reporter | inhibition, % at 38.7 µM; in the data active = inhibition mostly above about 28%, no sharp cut-off; inactive = mostly below about 43%; note: 0% is about no effect
# HCMV antiviral: human cytomegalovirus inhibition. HFF cells, HCMV-luciferase reporter, 72 h; active compounds read low. activity change, negative = inhibition, % at 57.5 µM. 410,000 tested, 4.5% active. AID 1259415; in the data active = activity change below about -60%; inconclusive = no clear call, values can overlap the other calls; inactive = above about -39%; note: % is set by controls: 0 for no effect and ±100 for the full control effect
#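 HFF cells seeded 16 h at 37C, treated with compounds, infected with luciferase-reporter HCMV at MOI 1 PFU/cell; luciferase read at 72 h post infection, normalized to buffer-only and Salinomycin controls.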
# Pf growth 96h: inhibits malaria parasite growth, 96 h | Potency, µM (highest dose often 28.7 µM), without a hit: at the highest dose activity change, negative = inhibition, hits mostly inhibitors | 320,000 tested, 6.9% active | P. falciparum luciferase reporter growth, 96 h | AID 504834; note: potency is the fitted concentration of half-maximal effect; % is set by controls: 0 for no effect and ±100 for the full control effect
#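 Readout is luminescence from an integrated firefly luciferase in P. falciparum. Red cells, 2% hematocrit and 0.05% parasitemia final, were cultured with compound through two parasite generations (96 hours) at 37 C, 5% CO2.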
# Cycloheximide cs: counter-screen for Shiga toxin inhibitors: cycloheximide protein synthesis inhibition. cell reporter, cycloheximide protein synthesis inhibition counterscreen. max response, %. 300,000 tested, 12% active. AID 2314; in the data active = max response mostly above about 13%, no sharp cut-off; inactive = mostly below about 14%; note: read at 38.3 µM for the half of the compounds with a filed dose; 0% is about no effect
# Pf growth 48h: inhibits P. falciparum growth in the first generation, 48 h; 310,000 tested, 5.9% active; Potency, µM (highest dose often 28.7 µM), without a hit: at the top dose activity change, negative = inhibition, hits mostly inhibitors; P. falciparum luciferase growth in erythrocytes, 48 h; note: potency is the fitted concentration of half-maximal effect; % is set by controls: 0 for no effect and ±100 for the full control effect
#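 Parasite viability was followed by luminescence of a genomically integrated firefly luciferase. Cultures held 0.1% parasitemia at 2% hematocrit (final), incubated under 5% CO2 at 37 C.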
# Active calls of the source: *; ? = inconclusive; · = no result shown; [ ] = dose if it differs, or a comment. Unless noted, calls come from the whole dose curve; as a rule, active = well fitted inhibition curve with a large enough effect; inconclusive = small, poorly fitted or top-dose-only effect, or another doubt; inactive = no such curve, though single readings can be large or run the other way.
SMILES,HCV inhibitor,Shiga toxin inh,HCMV antiviral,Pf growth 96h,Cycloheximide cs,Pf growth 48h
Cc1sc(-c2ccncc2)nc1OC(=O)c1ccc(F)cc1F,17.4%,39.5,-32.6,-2.8%,-8.0,?
COc1cc(-c2nnc(SCc3cc(=O)oc4cc(C)ccc34)o2)cc(OC)c1OC,?,62.8,-7.5,?,29.0*,?
Cc1ccc(NC(=O)CN2C(=O)CNC2=O)cc1,0.6%,12.5,?,11.9%,2.2,2.9%
CCCc1cc(C(=O)N2CCN(C(c3ccccc3)c3ccccc3)CC2)no1,?,7.0,-3.9,?,5.4,11.7µM*
C/C(=C\C(=O)c1ccc(Br)cc1)NNC(=O)c1ccc(O)cc1,-21.4%,50.0*,11.2,-15.6%,27.0*,-1.2%
COc1ccc(C(CNC(=O)C(C)Oc2ccc(Br)cc2)N2CCCC2)cc1 (stereo unspecified),?,·,-17.2,?,·,11.7µM*
c1ccc(-c2cc(-c3cc(-c4ccccc4)on3)no2)cc1,·,·,36.4,·,·,·
CCOc1ccc(S(=O)(=O)NN2Cc3ccccc3C2=N)cc1,-9.0%,-2.6,38.9,-3.9%,3.8,-10.1%
CC(=O)NCCC(=O)N(Cc1ccccc1)c1nc2c(C)cccc2s1,-5.9%,-21.2,22.0,?,-4.4,7.38µM*
Cc1c(/C=C/C(=O)c2ccc(O)cc2)cnn1C,?,48.7*,-14.4,0.0%,19.2*,159.6%
CCc1c(C)nc(SCC(=O)N2CCCCC2CC)[nH]c1=O (stereo unspecified),-7.3%,-7.7,-9.9,-2.8%,3.1,2.08µM*
O=C(Nc1ccc(N2CCCCC2)cc1)c1cccnc1Cl,5.8%,72.4*,59.9,?,33.3*,·
COc1ccc(NC(=O)[C@@H]2CC=C[C@@H]3CCN(C4CCCCC4)C(=O)[C@@H]32)cc1,23.8%[8.37 µM],·,-17.5,·,·,·
COc1ccccc1CNC(=O)c1cnc(N2CCCC2)nc1C,·,·,-5.3,·,·,·
Fc1ccc(N/N=C/c2cccnc2)c(F)c1,-5.5%,73.1*,58.7,-18.1%,31.3*,13.4%
CCC(=O)N1N=C(c2ccc(C)o2)CC1c1ccc(N(C)C)cc1 (stereo unspecified),-21.8%,35.2,-2.2,22.7%,3.2,8.6%
C=Cc1ccc2c(c1)N(C)C(=C)S2,5.1%,-17.6,-18.1,?,-3.8,?
CCOCCCNc1nc2ccccc2[nH]1,?,34.2,16.2,?,12.0*,-1.0%
CCn1c(NN=O)nc2ccccc21,6.31µM*,3.7,-103.3*,78.2%,-3.0,-10.7%
CCCn1c(C(C)Nc2nc(C)cs2)nc2cc(Cl)c(Cl)cc21 (stereo unspecified),?,-4.8,-4.2,29.7%,-2.5,-11.4%
CCCCCCCC(=O)N/N=C(\C)c1ccc(O)cc1O,-23.6%,-1.9,-69.9*,-23.1%,-4.3,-7.2%
COc1ccc(Sc2cccc3c2S(=O)(=O)N([C@H](C)c2ccccc2)C[C@@H](COCc2ccccc2)O3)cc1OC,·,·,-27.1,·,·,·
COc1ccc(C(=O)Nc2cccc(-c3cn4ccsc4n3)c2)cc1OC,·,·,62.3,·,·,·
Nc1ccc(Cc2nc3cc4ccccc4cc3[nH]2)cc1,-15.7%,51.7*,?,44.6%,44.7*,39.5%
CN(C)c1nc(OCCOC(=O)c2ccccc2)nc(N(C)C)n1,25.1µM*,-4.4,-19.5,·,-2.8,-11.8%
SMILES,HCV inhibitor,Shiga toxin inh,HCMV antiviral,Pf growth 96h,Cycloheximide cs,Pf growth 48h
Cc1cnc(C(=O)OCC(=O)Nc2cccc(S(=O)(=O)N3CCOCC3)c2)cn1,-4.5%,·,-6.6,·,·,·
CN(C)c1ccc(NC(=O)Nc2cccc3ccccc23)cc1,-8.0%,76.7*,-11.5,?,35.6*,39.9%
O=C1CN(C(=O)/C=C/c2cc(Br)ccc2F)CCN1,2.6%,-6.5,-36.5,7.6%,-2.8,19.7%
COC(=O)Nc1nnc(-c2ccncc2)s1,10.2%,5.4,38.8,·,3.1,16.1%
Cc1ccccc1Cn1nc(C)c(NC(=O)/C=C/c2cnn(C)c2C)c1C,-3.2%,-2.2,-22.4,?,-3.8,?
O=C(COC(=O)CNC(=O)c1ccc(Cl)cc1)Nc1ccc(Cl)cn1,3.5%,·,-22.1,·,·,·
CCOc1ccc(Nc2cc(C)nc(N3CCOCC3)n2)cc1,-15.8%,-4.6,-11.0,38.5%,-4.8,-12.3%
CCc1cc(CNC(=O)CC2C(=O)NCCN2Cc2ccc(-c3ccccc3)cc2)on1 (stereo unspecified),-5.3%,-3.9,?,2.08µM*,3.2,-15.6%
N/C(=N\OC(=O)C12CC3CC(CC(C3)C1)C2)c1ccccc1,5.01µM*,21.3,64.9,67.6%,3.9,?
O=C(Cc1cccc(NC(=O)C2CCN(C(=O)CCc3ccccc3)CC2)c1)Nc1cccc(C(=O)N2CCCC2)c1,2.5%,·,45.3,?,·,11.7µM*
COCC1CCN(C(=O)c2cc(COc3cncc(Cl)c3)on2)C1 (stereo unspecified),-1.0%,-3.2,-26.4,?,-3.5,14.3%
O=C(NCc1cccc(Cl)c1)c1ccc(N2CC3CC(C2)c2cccc(=O)n2C3)c(NC(=O)c2cccnc2)c1 (stereo unspecified),0.8%,-5.5,0.0,-14.0%,-2.6,?
O=C(NCc1ccc(Cl)cc1)C1CCN(S(=O)(=O)c2ccccc2)CC1,-14.5%,-1.1,-6.0,-7.6%,-4.6,8.7%
N#CCOC(=O)[C@H](Cc1ccccc1)N1C(=O)c2ccccc2C1=O,20.5%,20.3,-13.6,3.7%,-2.4,-13.6%
COc1ccc(Br)c(C(=O)OCc2cc(=O)oc3cc(C)ccc23)c1,?,17.5,-29.3,9.6%,-5.3,15.6%
O=C(C1CCN(S(=O)(=O)N2CCOCC2)CC1)N1CCN(c2ccc(F)cc2)CC1,?,-1.7,-73.6*,-26.2%,-0.7,-0.9%
Cc1ccc(O)c(-c2cc(C(=O)Nc3ccc(S(=O)(=O)Nc4nc(C)cc(C)n4)cc3)[nH]n2)c1,2.8%,-13.6,-5.3,13.1µM*,-5.4,?
